Measurements reported in PubChem BioAssay AID1159580 (chemical genetic matrix, 2015).
Several values for one entry are separate records, joined by “and”; a condition that tells them apart may be missing. Identical values can stand only once. In all, about 5,500 compounds went through this assay and about 2,000 (36%) were called active. Not shown: some 18% with an inconclusive outcome. No stated cut-off is given here; in the data, active means normalized growth mostly below about 0.91 (no sharp cut-off); inconclusive means no clear call, values can overlap the other calls; inactive means mostly above about 0.92. This is one part of the list.

Test: chemical genetic growth profiling, strain panel (AID 1159580);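 further: tested at 20 µM; growth read once vehicle control cultures reached saturation at 30 °C; 1 = growth at the plate median or of vehicle wells; lower values mean less growth of the strain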
Details: S. cerevisiae deletion strains, growth OD

Measured: normalized growth

NC(Cc1c[nH]c2ccccc12)C(=O)O (configuration not stated)
inactive: locus YAL013W, strain DEP1, active compounds read low 1 | locus YAL021C, strain ccr4, active compounds read low 1 | locus YAL026C, strain drs2, active compounds read low 1.01 | locus YAL030W, strain snc1, active compounds read low 1.02 | locus YBL061C, strain skt5, active compounds read low 1.04 | locus YBR009C, strain hhf1, active compounds read low 1 | locus YBR021W, strain FUR4, active compounds read low 1.01 | locus YBR023C, strain chs3, active compounds read low 1.02 | locus YBR171W, strain sec66, active compounds read low 1.03 | locus YBR229C, strain ROT2, active compounds read low 0.957 | locus YBR231C, strain swc5, active compounds read low 1.02 | locus YBR279W, strain paf1, active compounds read low 1.02 | locus YCL011C, strain gbp2, active compounds read low 1.02 | locus YCL016C, strain dcc1, active compounds read low 1.01 | locus YCL029C, strain bik1, active compounds read low 0.98 | locus YCL061C, strain MRC1, active compounds read low 1.01 | locus YCL069W, strain vba3, active compounds read low 1.03 | locus YCR088W, strain abp1, active compounds read low 1.02 | locus YDL005C, strain med2, active compounds read low 1.03 | locus YDL035C, strain GPR1, active compounds read low 1 | locus YDL040C, strain nat1, active compounds read low 1.03 | locus YDL074C, strain BRE1, active compounds read low 1.02 | locus YDL101C, strain DUN1, active compounds read low 0.984 | locus YDL134C, strain PPH21, active compounds read low 0.961 | locus YDL185W, strain tfp1, active compounds read low 0.986 | locus YDL192W, strain arf1, active compounds read low 0.984 | locus YDR001C, strain nth1, active compounds read low 1.04 | locus YDR069C, strain doa4, active compounds read low 1 | locus YDR101C, strain arx1, active compounds read low 0.996 | locus YDR137W, strain rgp1, active compounds read low 1.03 | locus YDR150W, strain NUM1, active compounds read low 0.965 | locus YDR159W, strain sac3, active compounds read low 1.02 | locus YDR162C, strain NBP2, active compounds read low 0.998 | locus YDR195W, strain ref2 1.02 | locus YDR297W, strain sur2, active compounds read low 1.02 | locus YDR318W, strain mcm21, active compounds read low 0.988 | locus YDR334W, strain swr1, active compounds read low 1.02 | locus YDR335W, strain msn5, active compounds read low 1.03 | locus YDR388W, active compounds read low 0.997 | locus YDR392W, strain spt3, active compounds read low 0.939 | locus YDR502C, strain sam2, active compounds read low 0.997 | locus YEL003W, strain gim4, active compounds read low 1.01 | locus YEL037C, strain rad23, active compounds read low 1.02 | locus YEL061C, strain CIN8 (second series), active compounds read low 1.02 | locus YEL061C, strain CIN8, active compounds read low 0.987 | locus YER015W, strain faa2, active compounds read low 1.02 | locus YER016W, strain bim1, active compounds read low 1.02 | locus YER110C, active compounds read low 0.98 | locus YER111C, strain swi4, active compounds read low 1.03 | locus YER155C, strain BEM2 (second series), active compounds read low 0.997 | locus YER155C, strain BEM2, active compounds read low 1.01 | locus YER167W, strain BCK2, active compounds read low 1.01 | locus YFR010W, strain ubp6, active compounds read low 1.02 | locus YGL078C, strain dbp3, active compounds read low 0.982 | locus YGL086W, strain mad1, active compounds read low 1.01 | locus YGL167C, strain pmr1, active compounds read low 1.02 | locus YGL173C, strain kem1, active compounds read low 1.03 | locus YGL227W, strain vid30, active compounds read low 1.03 | locus YGL240W, strain doc1, active compounds read low 1 | locus YGL248W, strain PDE1, active compounds read low 0.991 | locus YGL253W, strain hxk2, active compounds read low 1.01 | locus YGR078C, strain PAC10, active compounds read low 0.991 | locus YGR135W, strain pre9, active compounds read low 0.993 | locus YGR229C, strain SMI1, active compounds read low 1 | locus YGR252W, strain gcn5, active compounds read low 0.981 | locus YHR013C, strain ard1, active compounds read low 1.02 | locus YHR027C, strain rpn1, active compounds read low 1.02 | locus YHR030C, strain SLT2, active compounds read low 0.988 and 0.966 | locus YHR079C, strain IRE1 (second series), active compounds read low 0.989 | locus YHR079C, strain IRE1, active compounds read low 0.983 | locus YHR094C, strain hxt1, active compounds read low 0.988 | locus YHR129C, strain ARP1, active compounds read low 0.993 | locus YHR142W, strain chs7, active compounds read low 1.03 | locus YHR200W, strain rpn10, active compounds read low 0.995 | locus YIL066C, strain RNR3, active compounds read low 0.979 | locus YIL073C, strain SPO22, active compounds read low 1 | locus YIL125W, strain kgd1, active compounds read low 0.998 | locus YIR030C, strain dcg1, active compounds read low 0.992 | locus YJL092W, strain hpr5, active compounds read low 1.03 | locus YJL095W, strain BCK1 (second series), active compounds read low 1.02 | locus YJL095W, strain BCK1, active compounds read low 1.04 and 0.984 | locus YJL115W, strain asf1, active compounds read low 1.03 | locus YJL129C, strain trk1, active compounds read low 1.02 | locus YJL134W, strain LCB3, active compounds read low 0.987 | locus YJL154C, strain vps35, active compounds read low 1.02 | locus YJL164C, strain tpk1, active compounds read low 1 | locus YJL166W, strain qcr8, active compounds read low 1.01 | locus YJL168C, strain set2, active compounds read low 0.99 | locus YJL187C, strain SWE1 (second series), active compounds read low 0.973 | locus YJL187C, strain SWE1, active compounds read low 1.03 | locus YJR043C, strain POL32, active compounds read low 1.01 | locus YJR066W, strain TOR1, active compounds read low 0.978
